Experimental findings from PubChem BioAssay (EPA / NIEHS) are described below.

Records with an inconclusive call do not appear. Active and inactive are the calls of the source. How the source made its calls, unless noted: active means hit-call score of the fitted dose curve at least 0.9, where 1 is the maximum; inactive means score below 0.9.

A short description of experiment [1]: CCTE_Shafer_MEA_dev_firing_rate_mean: CCTE's Neural Network Formation Assay for Mean Firing Rate, Shafer Lab (AID 2284031). Summed up:
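Primary rat cortical neurons on 48-well MEA plates, exposed from plating day 0 with dosing renewed on DIV 5 and 9. Mean well firing rate over active electrodes, recorded days 5, 7, 9, 12, summarised as trapezoidal AUC.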

Experiment [2] in a line: CCTE_Shafer_MEA_dev_per_burst_spike_percent: CCTE's Neural Network Formation Assay for Percent of Spikes in a Burst, Shafer Lab (AID 2284032).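 Further: fitted as a decrease in burst spike percentage below DMSO baseline.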 Summed up:
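Rat primary cortical neurons on 16-electrode MEA wells, dosed from plating day 0 for 12 days with renewal on DIV 5 and 9; spikes-in-bursts percentage averaged over bursting electrodes, collapsed as AUC across days 5, 7, 9, 12; loss direction versus DMSO.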

The nature of experiment [3]: CCTE_Shafer_MEA_dev_active_electrodes_number: CCTE's Neural Network Formation Assay for Number of Active Electrodes, Shafer Lab (AID 2284040; active means hit-call score of the fitted dose curve at least 0.9, where 1 is the maximum;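 further: potency for loss of active electrodes versus DMSO so lower counts are hits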). Summed up:
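Primary rat cortical neurons on 16-electrode MEA wells, exposed from day 0 through day 12 with compound renewed at DIV 5 and 9 feeds. Active electrodes (mean firing ≥5 spikes/min) counted at DIV 5, 7, 9, 12; trapezoidal AUC across days, loss-of-signal versus DMSO.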

Experiment [4] is described as follows: CCTE_Shafer_MEA_dev_bursting_electrodes_number: CCTE's Neural Network Formation Assay for Number of Bursting Electrodes, Shafer Lab (AID 2284043; active means hit-call score of the fitted dose curve at least 0.9, where 1 is the maximum;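 further: potency is for loss of bursting electrodes relative to DMSO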). Summed up: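 Read-out is the per-well number of electrodes bursting at least once every 2 minutes, recorded on days 5, 7, 9 and 12 and collapsed by trapezoidal area under the curve. Cultures were primary rat cortical neurons on MEA plates, treated continuously from plating.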

Experiment [5] in a line: CCTE_Shafer_MEA_dev_per_burst_interspike_interval: CCTE's Neural Network Formation Assay for Burst Interspike Interval, Shafer Lab (AID 2284044).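 Further: mean spike spacing inside bursts as AUC over recordings on days 5 7 9 12; potency for a decrease of within-burst interspike interval below DMSO level.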 Summed up:
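Spontaneous activity of maturing rat cortical networks is recorded on DIV 5, 7, 9 and 12 under chronic compound exposure beginning at plating. Endpoint: burst interspike interval well-mean, collapsed into trapezoidal AUC and fitted in the negative direction relative to DMSO.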

Experiment [6] in a line: CCTE_Shafer_MEA_dev_burst_duration_mean: CCTE's Neural Network Formation Assay for Mean Burst Duration, Shafer Lab (AID 2284045). Summed up: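 Read-out: average first-to-last-spike interval within single-electrode bursts, averaged over bursting electrodes per well, then summarised as area under the curve across days 5, 7, 9 and 12. Developing rat cortical networks were exposed from day 0.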

Experiment [7] can be described thus: CCTE_Shafer_MEA_dev_interburst_interval_mean: CCTE's Neural Network Formation Assay for Mean Interburst Interval, Shafer Lab (AID 2284046).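 Further: curve fitted for decrease in interburst interval relative to DMSO.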 Summed up: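 Primary rat cortical neurons on PEI-coated 48-well MEA plates (laminin added with cells at plating) (16 electrodes/well), exposed from plating day 0 with renewal at DIV 5 and 9. Mean inter-burst interval averaged over bursting electrodes, AUC across days 5, 7, 9, 12; DMSO baseline.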

A short description of experiment [8]: CCTE_Shafer_MEA_dev_network_spike_number: CCTE's Neural Network Formation Assay for Number of Network Spikes, Shafer Lab (AID 2284048).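 Further: synchronized bursts across electrodes counted on days 5 7 9 12 and integrated as AUC.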 Summed up:
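Developing networks of primary rat cortical neurons are treated over 12 days starting at plating, with media and compound fully replaced on DIV 5 and 9. Network spike counts from four recording days are integrated as trapezoidal AUC.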

Experiment [9] can be described thus: CCTE_Shafer_MEA_dev_network_spike_peak: CCTE's Neural Network Formation Assay for Mean Number of Electrodes in Network Spike, Shafer Lab (AID 2284049).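 Further: fitted for loss of signal meaning fewer electrodes in network spikes than DMSO.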 Summed up: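 Rat cortical primary culture, 1.5 x 10^5 cells/well, 48-well MEA (16 electrodes/well). Dosing day 0 through DIV 12, full media/compound exchange DIV 5, 9. AxIS adaptive spike detection; AUC over days 5/7/9/12; loss-of-signal vs DMSO.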

Experiment [10] in a line: CCTE_Shafer_MEA_dev_spike_duration_mean: CCTE's Neural Network Formation Assay for Mean Spike Duration, Shafer Lab (AID 2284051).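 Further: potency for a decrease in mean network spike duration versus DMSO.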 Summed up: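 Spontaneous activity was recorded on days 5, 7, 9 and 12 from rat cortical cultures grown on microelectrode arrays and dosed continuously from day 0, with media and compound renewed after the DIV 5 and 9 recordings. Network-spike duration was collapsed by area under the curve.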

Experiment [11] can be described thus: CCTE_Shafer_MEA_dev_per_network_spike_spike_number_mean: CCTE's Neural Network Formation Assay for Mean Number of Spikes in a Network Spike, Shafer Lab (AID 2284053).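 Further: fitted as decrease in spikes per network spike relative to DMSO.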 Summed up:
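Mean spike count within each network spike, taken in a 0.05 s window at its peak, was recorded on days 5, 7, 9 and 12 and integrated as trapezoidal area under the curve. Rat cortical cultures on MEA plates received continuous compound from day 0, refreshed at medium changes on DIV 5 and 9.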

The nature of experiment [12]: CCTE_Shafer_MEA_dev_per_network_spike_spike_percent: CCTE's Neural Network Formation Assay for Percent of Spikes in a Network Spike, Shafer Lab (AID 2284054). Summed up:
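Rat primary cortical cultures, 1.5 x 10^5 cells/well on MEA. Continuous compound exposure d0–12, medium/compound renewed DIV 5, 9. Network-spike spike % (0.05 s peak window), AUC over 4 recordings, DMSO baseline.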

A short description of experiment [13]: CCTE_Shafer_MEA_dev_LDH: CCTE's Lactate Dehydrogenase Assay for Cytotoxicity in the Neural Network Formation Assay, Shafer Lab (AID 2284068; active means hit-call score of the fitted dose curve at least 0.9, where 1 is the maximum;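 further: exposure for twelve days from plating with re-dosing on DIV 5 and 9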). Summed up:
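Primary rat cortical neurons were cultured on PEI-coated MEA plates and exposed from plating through day 12, with compound renewed at medium changes on DIV 5 and 9. LDH activity was read spectrophotometrically; loss of signal versus DMSO indicates reduced viability.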

Experiment [14] is described as follows: CCTE_Shafer_MEA_dev_AB: CCTE's Alamar Blue Assay for Cytotoxicity in the Neural Network Formation Assay, Shafer Lab (AID 2284083; active means hit-call score of the fitted dose curve at least 0.9, where 1 is the maximum;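 further: resazurin reduction fluorescence as viability of cultured neurons; twelve days of exposure from plating with re-dosing on DIV 5 and 9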). Summed up: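 Resazurin fluorescence, relative to DMSO, gauges viability after twelve days of exposure that began at plating of rat cortical neurons (1.5 x 10^5 cells/well, 48-well MEA); treatment renewed with full medium exchange on DIV 5 and 9.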
A general note: Resazurin is reduced to fluorescent resorufin, in cell work by metabolically active cells.

Experiment [15] is described as follows: CCTE_Shafer_MEA_dev_mutual_information_norm: CCTE's Neural Network Formation Assay for Mutual Information Normalization, Shafer Lab (AID 2284091). Summed up:
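Developing rat cortical networks on 16-electrode MEA wells are treated throughout formation (DIV 0–12). Shared electrode information is recorded four times, converted to area-under-curve, and fitted for decreases against DMSO vehicle.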

Experiment [16] in a line: CCTE_Shafer_MEA_dev_correlation_coefficient_mean: CCTE's Neural Network Formation Assay for Mean Correlation Coefficient, Shafer Lab (AID 2284093). Summed up:
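Primary rat cortical neurons on PEI-coated 48-well MEA plates (16 electrodes/well) were exposed from plating day 0 through DIV12, with compound renewed at DIV5 and 9. Pairwise spike correlations were averaged per well; trapezoidal AUC across DIV5, 7, 9, 12.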

A short description of experiment [17]: UKN2_HCS_IMR90_neural_migration: University of Konstanz (UKN) Leist Lab Neural Crest Cell Migration Assay in human induced IMR90 Pluripotent Stem Cells (UKN2) (AID 2284204). To be noted: actives raise or lower the signal. Summed up: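 Migration of human IMR90-derived neural crest cells into a stopper-defined gap is imaged after 24 h chemical treatment. Activity is fitted bidirectionally relative to DMSO.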

The nature of experiment [18]: IUF_NPC1b_proliferation_BrdU_72hr: Leibniz Research Institute for Environmental Medicine (IUF) 72-hour Neural Progenitor Cell Bromodeoxyuridine (BrdU) Proliferation Assay (NPC1b) (AID 2284207). Summed up:
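Proliferation of primary human neural progenitor cells: 72 h compound treatment at 37C, 5% CO2, pH 7.2-7.6, in EGF/FGF-containing medium. Readout is BrdU uptake (last 16 h) by chemiluminescent ELISA, normalised to DMSO.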

The nature of experiment [19]: IUF_NPC1a_proliferation_area_72hr: Leibniz Research Institute for Environmental Medicine (IUF) 72-hour Neural Progenitor Cell Proliferation Area Assay (NPC1a) (AID 2284208). Summed up:
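Measured in 3D suspension: each well held one primary hNPC sphere grown with EGF and FGF at pH 7.2-7.6. Compound stayed on for 72 h, then area was imaged; spheres lacking growth factors defined reduced proliferation.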

A short description of experiment [20]: IUF_NPC1_viability_72hr: Viability Assessment at 72 hours in the Leibniz Research Institute for Environmental Medicine (IUF) Neural Progenitor Cell Proliferation Assay (NPC1) (AID 2284209). Summed up: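 Single spheres (0.25-0.35 mm) of human fetal cortex-derived neural progenitor cells were grown in proliferation medium with EGF and FGF at 37C and 5% CO2. They were exposed for 72 h without renewal, and viability was read by alamar blue resorufin fluorescence.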

Experiment [21] in a line: CCTE_Mundy_HCI_Cortical_Synap_Neur_Matur_NeuriteSpotCountPerNeuriteLength: CCTE's Synaptogenesis and Neurite Maturation Assay in rat cortical cells for Neurite Spot Count per Neurite Length, Mundy Lab (AID 2284210). Summed up:
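Primary rat cortical neurons, compound exposure DIV 7–12, 288.33 h endpoint. Hoechst, anti-MAP2 and anti-synaptophysin labelling; neurite-associated puncta per neurite length scored by automated imaging relative to DMSO controls.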

The nature of experiment [22]: CCTE_Mundy_HCI_Cortical_Synap_Neur_Matur_BPCount: CCTE's Synaptogenesis and Neurite Maturation Assay in rat cortical cells for Branch Point Count, Mundy Lab (AID 2284211). Summed up: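 Rat primary cortical cultures, AraC added DIV 5; chemicals dosed DIV 7 through DIV 12. Fixed cells stained for MAP2, synaptophysin and Hoechst; neurite branch points counted by automated high-content imaging, fitted relative to DMSO.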

Experiment [23] is described as follows: CCTE_Mundy_HCI_Cortical_NOG_NeuriteCount: CCTE's Neurite Outgrowth Assay in rat cortical cells for Neurite Count, Mundy Lab (AID 2284212).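 Further: cells fixed about two days after chemical exposure began.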 Summed up:
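Neurite number per cell from high-content imaging of betaIII-tubulin immunostaining, with Hoechst nuclear counterstain.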

The nature of experiment [24]: CCTE_Mundy_HCI_Cortical_NOG_NeuriteLength: CCTE's Neurite Outgrowth Assay in rat cortical cells for Neurite Length, Mundy Lab (AID 2284213). Summed up:
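Neurite length was read by high-content imaging of βIII-tubulin-labelled neurites in rat primary cortical cultures. Activity was fitted relative to DMSO.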

For orientation: AC50 means the concentration giving half of the maximal activity seen. With `CC(C)O`, the compound was called inactive in [1], in experiment [6], in [7], in experiment [8], in experiment [12] and in [13]. Moreover, the call in experiment [14], in experiment [15], in experiment [16], in experiment [17], in experiment [19] and in [20] was inactive. In addition, the result in [21], in [22], in experiment [23] and in [24] was inactive. Further, the AC50 in [2] was 10.2 µM (active); in experiment [3], 7.59 µM (active); in experiment [4], 11.8 µM (active); in experiment [5] it was 10.2 µM (active); in experiment [9], 8.39 µM (active); in experiment [10], 14.3 µM (active). The results for the half-maximal activity concentration (AC50) in experiment [11] and in experiment [18] were 5.31 µM (active) and 91.7 µM (active), respectively.
